Laboratory results reported in PubChem BioAssay (NCATS).
Unmarked numbers belong to inactive results. Results filed as inconclusive are left out. Entries that show only a call come without a potency. The source made the active and inactive calls. Calls follow the shape of the dose curve; as a rule, active = well fitted curve in the direction sought with a large enough effect; inconclusive = small, poorly fitted or top-dose-only effect, or another doubt; inactive = no such curve, though single readings can be large; an effect the other way counts as inactive or inconclusive. Where a SMILES comes first, the peptide text is derived from it. [ ]: non-standard residue; d: D form. Hyp = O=C(O)[CH]1C[CH](O)CN1; Phe(ol) = N[CH](CO)Cc1ccccc1; Iva = CC[C](C)(N)C(=O)O; Aib = CC(C)(N)C(=O)O

Experiments:
[1] = molecular target: Phospholipid hydroperoxide glutathione peroxidase GPX4 (Homo sapiens) (UniProt P36969); assay: Primary qHTS Assay for Inhibitors of Recombinant Selenoprotein Glutathione Peroxidase 4 (GPX4) (AID 1845192); also: nearly all actives have a fitted effect of over 65% in size; also: potency is read from the fitted curve at half-maximal effect; as to activity change, negative = inhibition: series mostly up to about 50 µM
Sequence of Phospholipid hydroperoxide glutathione peroxidase GPX4 (Homo sapiens) (P36969 whole entry, looked up): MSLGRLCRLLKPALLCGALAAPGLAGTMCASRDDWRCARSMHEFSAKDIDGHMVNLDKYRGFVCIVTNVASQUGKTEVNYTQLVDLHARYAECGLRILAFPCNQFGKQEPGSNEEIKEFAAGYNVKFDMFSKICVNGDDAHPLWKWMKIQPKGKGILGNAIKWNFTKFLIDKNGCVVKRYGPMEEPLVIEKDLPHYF
How it was run: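 GR-coupled readout: 100 nM GR, 1 mM GSH, 0.5 mM NADPH; NADPH fluorescence (ex 340/em 450 nm) read at t=0 and after 15 min RT. GPX4 200 nM, preincubated 30 min with compound; substrate 0.5 mM CHP.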

[2] = molecular target: Luciferin 4-monooxygenase (Photinus pyralis) (UniProt P08659); assay: Primary firefly luciferase (FLuc) qHTS assay for identification of artifact compounds. (AID 1845220); also: nearly all actives have a fitted effect of over 60% in size; also: potency is read from the fitted curve at half-maximal effect; as to activity change, negative = inhibition: series mostly up to about 54 µM
How it was run: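 In this counter-screen for luciferase artifacts, test compounds met substrate (10 uM each luciferin and ATP) before 10 nM enzyme started the reaction. Light output was measured 5 min later.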

[3] = Primary fluorescence-based thiol-reactive (MSTI) qHTS assay for identification of artifact compounds. (AID 1845221); also: nearly all actives have a fitted effect of over 65% in size; also: potency is read from the fitted curve at half-maximal effect;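 as to activity change, negative = thiol reactive: series mostly up to about 54 µM; thiol-reactive compounds lower the probe fluorescence signal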
How it was run: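 qHTS titration of compound; 4 uM MSTI, PBS pH 7.4, 2% DMSO; 1 h RT, dark; fluorescence 525/598 nm; normalized to Acetyl-MSTI and MSTI; 4-parameter Hill fit.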

[4] = system: Nanoluciferase (engineered Oplophorus gracilirostris luciferase); assay: Primary Nanoluciferase (NLuc) qHTS assay for identification of artifact compounds. (AID 1845222);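 also: NLuc secreted into diluted conditioned medium of S16 cells; series mostly up to about 54 µM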
How it was run: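 Using secreted nanoluciferase in S16 culture medium (0.22 um filtered, 1:55 dilution), compounds were preincubated 15 min at RT. Signal was generated with Nano-Glo reagent (1:100) over 5 min.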

[5] = Primary redox qHTS assay for identification of artifact compounds. (AID 1845223)
How it was run: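 Amplex Red (25 uM) and HRP (250 mU/mL) in HBSS, with compounds for 15 min, then 250 uM DTT for 30 min, room temperature, dark. Fluorescence 525/598 nm read; normalized to DMSO and 10 uM DA3003; Hill fit.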

C=C1/C(=C/C=C2\CCC[C@@]3(C)C2CCC3[C@H](C)/C=C/[C@@H](O)C2CC2)C[C@@H](O)C[C@@H]1O (some centres not stated)
Potency [1]: inactive
Potency [2]: inactive
Potency [3]: inactive
Potency [4]: inactive

CC(C)NC(=O)N1CC[C@H](N=C2Nc3cc(F)ccc3N(CC(F)F)c3ccc(Cl)cc32)C1
Potency [1]: inactive
activity change, negative = inhibition [2]: 1.25% [at 11.6 µM]
activity change, negative = thiol reactive [3]: 70.3% [at 11.5 µM]
activity, negative = inhibition [4]: 1.94% [at 11.6 µM]

NC(=O)c1cnc(N[C@@H]2CCCC[C@H]2N)nc1Nc1cccc(-n2nccn2)c1
Potency [1]: inactive
Potency [2]: inactive
Potency [3]: inactive
Potency [4]: inactive

CC1(C)S[C@@H]2[C@H](NC(=O)C(C(=O)Oc3ccc4c(c3)CCC4)c3ccccc3)C(=O)N2[C@H]1C(=O)O (some centres not stated)
Potency [1]: 8.91 µM (active)

CCC1C(=O)N(C)c2cnc(Nc3ccc(C(=O)NC4CCN(C)CC4)cc3OC)nc2N1C1CCCC1 (configuration not stated)
Potency [1]: inactive
Potency [2]: inactive
Potency [3]: inactive
Potency [4]: inactive

O=c1cc(OCc2ccc(F)cc2)ccn1-c1ccc(OCCN2CCCC2)cc1
Potency [1]: inactive
Potency [2]: inactive
Potency [3]: inactive
Potency [4]: inactive
Potency [5]: inactive

COCCN(C(=O)c1cc(OC)c(OC)c(OC)c1)c1nc(-c2ccccc2)cs1
Potency [1]: inactive
Potency [2]: inactive
Potency [3]: inactive
Potency [4]: inactive
Potency [5]: inactive

COC(=O)N1CC2(CC2)C[C@H](C(=O)NO)[C@H]1C(=O)N1CCN(c2ccccc2)CC1
Potency [1]: inactive

CN(C)C(CCOc1cccc2ccccc12)c1ccccc1 (configuration not stated)
Potency [1]: inactive
Potency [2]: inactive
Potency [3]: inactive
Potency [4]: inactive

CCCN(CC)C(CC)C(=O)Nc1c(C)cccc1C (configuration not stated)
Potency [1]: inactive

CC/C=C\CC1C(=O)C=CC1(CCCCC1CCC(=O)O1)OC(C)=O (configuration not stated)
Potency [1]: inactive
Potency [2]: inactive
Potency [3]: inactive
Potency [4]: inactive
Potency [5]: inactive

C/C=C/C=C/C(=O)O[C@@H]1C=C2COC(=O)[C@]2(O)[C@@]2(C)CCCC(C)(C)[C@H]12
Potency [1]: inactive
Potency [2]: inactive
Potency [3]: inactive
Potency [4]: inactive
Potency [5]: inactive

COC(=O)c1ccnc(-c2cc(C(=O)Nc3ccc(C4(N)CC4)cc3)ccn2)c1
Potency [1]: inactive
Potency [2]: inactive
Potency [3]: inactive
Potency [4]: inactive
Potency [5]: inactive

Cc1nc(Nc2cnn(C3CCNCC3)c2)nc2c1N(C)C(=O)c1cc3ccccc3cc1N2C
Potency [1]: inactive
Potency [2]: inactive
Potency [3]: inactive

Nc1nc2c(c(N3CC[C@@H](N)C3)n1)CCCc1ccccc1-2
Potency [1]: inactive
Potency [2]: inactive
Potency [3]: inactive
Potency [4]: inactive
Potency [5]: inactive

O=c1cc(NCCCN[C@@H]2CCOc3c(Br)cc(Br)cc32)[nH]c2ccsc12
Potency [1]: inactive
Potency [2]: inactive
Potency [3]: inactive
Potency [4]: inactive
Potency [5]: inactive

O=C(CCCN1CCC(n2c(=S)[nH]c3ccccc32)CC1)c1ccc(F)cc1
Potency [1]: 4.47 µM (active)

CCOC(=O)N1c2ccc(C(F)(F)F)cc2C(N(Cc2cc(C(F)(F)F)cc(C(F)(F)F)c2)C(=O)OC)CC1CC (configuration not stated)
Potency [1]: inactive
Potency [2]: inactive
Potency [4]: inactive
Potency [5]: inactive

CCC(C(C)O)n1ncn(-c2ccc(N3CCN(c4ccc(OCC5COC(Cn6cncn6)(c6ccc(F)cc6F)C5)cc4)CC3)cc2)c1=O (configuration not stated)
Potency [1]: inactive
Potency [2]: inactive
Potency [4]: inactive
Potency [5]: inactive

CCCCCCOC(=O)/N=C(\N)c1ccc(NCc2nc3cc(C(=O)N(CCC(=O)OCC)c4ccccn4)ccc3n2C)cc1
Potency [1]: inactive
Potency [2]: inactive
Potency [3]: inactive
Potency [4]: inactive
Potency [5]: inactive

Cc1nc(NC(=O)N2CCCC2C(N)=O)sc1-c1ccnc(C(C)(C)C(F)(F)F)c1 (configuration not stated)
Potency [1]: inactive
Potency [2]: inactive
Potency [3]: inactive
Potency [4]: inactive
Potency [5]: inactive

Nc1nc(OCc2cc(Br)cs2)c2[nH]cnc2n1
Potency [1]: inactive
Potency [2]: inactive
Potency [3]: inactive
Potency [4]: inactive
Potency [5]: inactive

CCC(C)(NC(=O)C(CCC(N)=O)NC(=O)C1CC(O)CN1C(=O)C(C)(C)NC(=O)C(C)(C)NC(=O)C(CC(C)C)NC(=O)CNC(=O)C(NC(=O)C(C)(C)NC(=O)C(C)(C)NC(=O)C(C)(C)NC(=O)C(Cc1ccccc1)NC(C)=O)C(C)C)C(=O)N1CC(O)CC1C(=O)NC(C)(C)C(=O)NC(CO)Cc1ccccc1 (configuration not stated) (Ac-F[Aib][Aib][Aib]VGL[Aib][Aib][Hyp]Q[Iva][Hyp][Aib][Phe(ol)]; configuration not given here)
activity change, negative = inhibition [1]: -5.56% [at 9.73 µM]
activity change, negative = inhibition [2]: -5.79% [at 11.6 µM]
activity change, negative = thiol reactive [3]: 0.987% [at 11.5 µM]
activity, negative = inhibition [4]: -0.795% [at 11.6 µM]
redox activity (% of DA3003) [5]: 15.7% [at 11.5 µM]

CC1=C(c2ccc(NC(=O)c3c(F)cccc3F)cc2)CN(c2nccs2)CC1
Potency [1]: inactive
Potency [2]: inactive
Potency [3]: inactive
Potency [4]: inactive
Potency [5]: inactive

CC(=O)N1CCN(CCOc2ccc(C3CCN(C4=Nn5c(nnc5C(F)(F)F)CC4)CC3)cc2)CC1
Potency [1]: inactive
Potency [2]: inactive
Potency [3]: inactive
Potency [4]: inactive
Potency [5]: inactive

Cc1nc2ccc(CN(C)c3ccc(C(=O)NC(CCC(=O)O)C(=O)O)s3)cc2c(=O)[nH]1 (configuration not stated)
Potency [1]: inactive
Potency [2]: inactive
Potency [4]: inactive
Potency [5]: inactive

C=C(C)C(=O)O[C@H]1[C@H]2C(=C)C(=O)O[C@@H]2/C=C(\CO)CC/C=C(/C=O)[C@@H]1O
Potency [1]: inactive
Potency [2]: inactive
Potency [3]: inactive
Potency [4]: inactive
Potency [5]: inactive

CO[C@H]1O[C@@H]2O[C@@]3(C)CCC4[C@H](C)CCC([C@H]1C)[C@]42OO3 (some centres not stated)
Potency [1]: inactive
Potency [2]: inactive
Potency [3]: inactive
Potency [4]: inactive
Potency [5]: inactive

CCC/C=C/c1cc2c(C=O)c(O)c(CC=C(C)C)cc2o1
Potency [1]: inactive
Potency [2]: inactive
Potency [3]: 23.8 µM (active)
Potency [4]: inactive
Potency [5]: inactive

COC(=O)CC[C@@H](C)C1CCC2C3CCC4C[C@H](OC(C)=O)CCC4(C)C3C[C@H](O)C21C (some centres not stated)
Potency [1]: inactive
Potency [2]: inactive
Potency [3]: inactive
Potency [4]: inactive
Potency [5]: inactive

CN(CC1COCCO1)S(=O)(=O)Nc1ccc2ccc3ncc(-c4cnn(C)c4)cc3c(=O)c2c1 (configuration not stated)
Potency [1]: inactive
Potency [2]: inactive
Potency [3]: inactive
Potency [4]: inactive
Potency [5]: inactive

Cc1cc2occ(CN(C)CCN(C)Cc3cn(-c4cccc(C(F)(F)F)c4)c4ccccc34)c(=O)c2cc1C
Potency [1]: inactive
Potency [2]: inactive
Potency [4]: inactive
Potency [5]: inactive

Cc1cc(OCCCS(C)(=O)=O)cc(C)c1-c1cccc(COc2ccc(C3=CC(=O)NS3=O)cc2)c1 (configuration not stated)
Potency [1]: inactive
Potency [2]: inactive
Potency [3]: inactive
Potency [4]: inactive
Potency [5]: inactive

COC(=O)c1sccc1S(=O)(=O)Nc1ccc(Nc2ccccc2)cc1OC
Potency [1]: inactive
Potency [2]: inactive
Potency [4]: inactive
Potency [5]: inactive

COc1cc(OC)c(NC(=O)c2ccc(Cc3cc4c(cc3C)C(C)(C)CCC4(C)C)o2)c(OC)c1
Potency [1]: inactive
Potency [2]: inactive
Potency [4]: inactive
Potency [5]: inactive

CCn1c(=O)n([C@H]2CCCN(c3nccc(-c4cc5ccccc5o4)n3)C2)c2ccccc21
Potency [1]: inactive
Potency [2]: inactive
Potency [3]: inactive
Potency [4]: inactive
Potency [5]: inactive

Cc1ccc(-c2cn3c4c(sc3n2)CCCC4)cc1
Potency [1]: inactive
Potency [2]: 0.19 µM (active)
Potency [3]: inactive
Potency [4]: inactive
Potency [5]: inactive

Cc1cccc(C#Cc2cc(F)cc(C#N)c2)n1
Potency [1]: inactive
Potency [2]: inactive
Potency [3]: inactive
Potency [5]: inactive

Cn1cc(-c2cnn3c(N)c(Br)c(C4CCCNC4)nc23)cn1 (configuration not stated)
Potency [1]: inactive
Potency [2]: inactive
Potency [4]: inactive
Potency [5]: inactive

CCn1c(N)c(C(=O)NC)c(=O)c2ccc(C#CC(C)(O)COC)nc21 (configuration not stated)
Potency [1]: inactive
Potency [2]: inactive
Potency [3]: inactive
Potency [4]: inactive
Potency [5]: inactive

C=CC(=O)N1CCCC(n2nc(-c3ccc(Oc4ccccc4)cc3)c3c(N)ncnc32)C1 (configuration not stated)
Potency [1]: inactive
Potency [2]: inactive
Potency [4]: inactive
Potency [5]: inactive

CC(NC(=O)Cc1cc(F)cc(F)c1)C(=O)NC1C(=O)N(C)c2ccccc2-c2ccccc21 (configuration not stated)
Potency [1]: inactive
Potency [2]: inactive
Potency [3]: inactive
Potency [4]: inactive
Potency [5]: inactive

CC(=O)O[C@@]12CO[C@@H]1C[C@H](O)[C@@]1(C)C(=O)[C@H](O)C3=C(C)[C@@H](OC(=O)[C@H](O)[C@@H](NC(=O)OC(C)(C)C)c4ccccc4)C[C@@](O)([C@@H](OC(=O)c4ccccc4)C12)C3(C)C (some centres not stated)
Potency [1]: inactive
Potency [2]: inactive
Potency [3]: inactive
Potency [4]: inactive
Potency [5]: inactive

O=c1ccc2ccc(OCCCCN3CCN(c4cccc5sccc45)CC3)cc2[nH]1
Potency [1]: inactive
Potency [2]: inactive
Potency [4]: inactive
Potency [5]: inactive

COC(=O)N1CCC(n2ncc3c(N4CCOCC4)nc(-c4ccc(NC(=O)NC5CC5)cc4)nc32)CC1
Potency [1]: inactive
Potency [2]: inactive
Potency [3]: inactive
Potency [4]: inactive
Potency [5]: inactive
